# Assay outcomes from PubChem BioAssay.
# Compounds with a hit are over-represented: about 3.8% of the library has one in this group of screens.
# ATXN viability: Viability Counterscreen for Primary qHTS for Inhibitors of ATXN expression | Potency, µM (top dose mostly 56.7 µM), hits mostly cytotoxic | hit rate 0.49% among 400,000 | S2 cells (HEK-293 line with an ATXN2-luciferase reporter) viability, CellTiter-Fluor protease fluorescence, 24 h; further: nearly all actives have a fitted effect of over 40% in size
# A549 viability: Nrf2 qHTS screen for inhibitors: counterscreen for cytotoxicity | A549 ARE-Fluc cells, CellTiter-Fluor viability, 18-24 h | Potency, µM (top dose mostly 46 µM), for the others: at the highest dose activity change, negative = cytotoxicity, usual class: inhibitors | hit rate 0.16% among 390,000 | AID 504648, 2011; further: on the % scale 0 is the no-effect control and ±100 the full control effect
#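 A549 ARE_Fluc cells in 5% FBS OPTI-MEM were exposed to compounds in concentration-response for 18-24 h at 37 deg C. Viability was read by CellTiter-Fluor fluorescence (Ex 405/Em 525) after 30 min, before the luciferase read.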
# TGFb SMAD3 inh: qHTS for Inhibitors of TGF-b; HepG2 CAGA-GFP TGF-b/SMAD3 reporter, GFP fluorescence, 18 h; TGF-beta stimulated, 500 pg/mL final; Potency, µM (titrated, usually from 46.1 µM), inactives show at the top dose activity, negative = inhibition, usual class: inhibitors; hit rate 1.2% among 410,000; AID 588855, 2011; further: on the % scale 0 is the no-effect control and ±100 the full control effect; nearly all actives have a fitted effect of over 65% in size
#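 Read-out: total well GFP (ex488/em500-530) summed from mean per-cell fluorescence. Cells: HEPG2 CAGA-GFP, 1% FBS DMEM, 18 h at 37 degrees C with 500 pg/mL final TGF-beta. Unstimulated wells served as the full-inhibition control; stimulated DMSO wells = 0%.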
# HepG2 tox: qHTS for Inhibitors of TGF-b: Cytotox Counterscreen; Potency, µM (doses to about 46.1 µM), for inactives: top-dose activity change, negative = cytotoxicity, hits mostly cytotoxic; AID 588856, 2011; hit rate 0.76% among 410,000; HepG2 CAGA-GFP viability, ATP luminescence, 18 h
#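 CellTiter-Glo luminescence gave cytotoxicity after 18 hours at 37 degrees C. The cells were HepG2 CAGA-GFP in 1% FBS DMEM, stimulated with 500 pg/mL TGF-beta after compound addition. %Activity was normalised to no-cell wells (complete cell-killing) and DMSO (no toxicity), and curves were fitted and classified.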
# ATXN2 expr inh: Primary qHTS for Inhibitors of ATXN expression | HEK-293 ATXN2-luciferase reporter, luminescence, 24 h | Potency, µM (highest dose often 57 µM), inactives show at the highest dose activity change, negative = inhibition, usual class: inhibitors | hit rate 0.72% among 360,000 | AID 1745845, 2022; further: on the % scale 0 is the no-effect control and ±100 the full control effect; nearly all actives have a fitted effect of over 55% in size
#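 ATXN2-luciferase reporter cells (luciferase flanked by upstream and downstream ATXN2 gene portions) were treated 24 h at 37 °C with compounds at up to 57 uM. SteadyGlo luminescence gave expression; GF-AFC fluorescence gave viability.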
# Nrf2 inh: Nrf2 qHTS screen for inhibitors; A549 ARE-Fluc reporter, luciferase luminescence, 18-24 h; Potency, µM (doses to about 46 µM), for the others: at the highest dose activity change, negative = inhibition, actives largely listed as inhibitors; hit rate 2.1% among 360,000; further: on the % scale 0 is the no-effect control and ±100 the full control effect; nearly all actives have a fitted effect of over 60% in size
#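 Cells were seeded and rested 2 h, then exposed to compounds for 18-24 h. CellTiter-Fluor was read first as a viability measure. BugLite was added 15 min before the final luminescent read of ARE-luciferase activity in A549 cells.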
# Numbers without * were called inactive; i = inactive; ? = inconclusive; · = no result given. The call rests on the fitted dose curve; in most records, active means well fitted curve in the direction sought with a large enough effect; inconclusive means small, poorly fitted or top-dose-only effect, or another doubt; inactive means no such curve, though single readings can be large; an effect the other way counts as inactive or inconclusive. Potency means the concentration at half of the fitted maximal effect.
SMILES,ATXN viability,A549 viability,TGFb SMAD3 inh,HepG2 tox,ATXN2 expr inh,Nrf2 inh
CC(=O)NC(c1ccc(Cl)cc1Cl)c1ccc2cccnc2c1O (stereo unspecified),?,-18%,?,-4%,?,?
CCOC(=O)NC(=O)/C(C#N)=N\Nc1ccc(Cl)cc1,i,-12%,-2%,-7%,-24%,·
Cc1ccc(CNC(=O)CCc2cn(C)c3ccccc23)cc1,i,12%,10%,-4%,-3%,-9%
COc1ccc(C2c3ccc4ccccc4c3Oc3ncn(CCCN(C)C)c(=N)c32)cc1 (stereo unspecified),?,7%,?,-169%,?,14%
O=C(c1ccc2c(c1)OCCO2)N1CCN(c2ncc(C(F)(F)F)cc2Cl)CC1,i,-1%,-17%,-36%,-15%,?
COc1ccccc1N1CCN(c2ccnc3cc(Cl)ccc23)CC1,?,-8%,-2%,8%,11µM*,?
Cc1ccc(S(=O)(=O)NC(=NCC(=O)O)c2ccccc2)cc1,i,8%,4%,3.2µM*,1%,11%
CN(C)c1ccc2cc(C(=O)N[C@@H](CCCN=C(N)CCl)C(=O)NCc3ccccc3)ccc2c1,·,·,·,·,31µM*,·
CCOc1ccc(N(CC(=O)Nc2cccc(F)c2)S(=O)(=O)c2c(C)noc2C)cc1,i,-16%,-26%,1%,-22%,13µM*
CC(C)C(=O)NC(=S)Nc1ccc(S(=O)(=O)NC2CCCCC2)cc1,?,-2%,-19%,-25%,-30%,?
COc1cc2ccccc2cc1C(=O)Nc1ccc(N2CCN(C)CC2)cc1,·,?,-14%,13µM*,·,?
COC(=O)c1ccc2c(=O)n(CCCCCC(=O)NCCc3ccc(Cl)cc3)c(=O)[nH]c2c1,·,1%,?,-30%,·,·
COCCn1c(SCC(=O)/C=C2\N(C)c3ccccc3C2(C)C)nnc1-c1ccncc1,i,-27%,-14%,-20%,?,23µM*
COc1ccc(C[C@H]2CN3C(=NC[C@@H]3Cc3ccccc3)N2CCNC(=O)CCC2CCCCC2)cc1,22µM*,-13%,?,-117%,?,5%
O=c1[nH]c2ccc(S(=O)(=O)N3CCN(S(=O)(=O)c4c(F)cccc4F)CC3)cc2[nH]c1=O,·,-10%,·,·,·,4%
CNC(=O)c1nnsc1S(=O)(=O)c1ccc(Cl)cc1,?,-5%,11µM*,18µM*,?,-14%
CCN1CCN(Cc2ccc(NC(=O)c3cc(NC(=O)c4nccnc4N)cc(OC)c3)cc2C(F)(F)F)CC1,?,?,?,-30%,?,17%
COc1ccc(OC)c(CCNC(=O)CS(=O)(=O)Cc2nc(-c3cccc(Cl)c3)oc2C)c1,?,-3%,16µM*,-42%,?,?
Cc1ccc(OCC(=O)N2N=C(C(F)(F)F)CC2(O)C(C)(C)C)cc1C (stereo unspecified),?,?,?,-106%,?,?
COc1ccc(-c2cc(=O)c3c(OC)c(OC)c(OC)c(OC)c3o2)cc1OC,i,?,-2%,-18%,-3%,2%
CN1CCN(c2nc3ccccc3nc2C(C#N)S(=O)(=O)c2ccccc2)CC1 (stereo unspecified),i,-10%,7.9µM*,-42%,·,?
CC(O)[C@@]1(O)CC[C@H]2[C@@H]3CC[C@H]4C[C@@H](O)CC[C@]4(C)C3=CC[C@@]21C (stereo partly specified),i,-11%,12%,13%,-3%,1%
Oc1c(C(Nc2ccccn2)c2ccccc2F)ccc2cccnc12 (stereo unspecified),·,-12%,1.4µM*,-1%,·,?
Cc1ccc(-c2nn(CC(=O)Nc3cccc(C(F)(F)F)c3)c(=O)c3ccccc23)cc1,i,-1%,-24%,-24%,0%,?
CC(C)Nc1ncnc2c1cnn2Cc1ccccc1Cl,i,2%,0%,1%,·,13µM*
SMILES,ATXN viability,A549 viability,TGFb SMAD3 inh,HepG2 tox,ATXN2 expr inh,Nrf2 inh
O=c1cc(N2CCN(c3ccccc3)CC2)[nH]c(=O)n1C1CCCCC1,i,?,-27%,-25%,5µM*,-6%
N#Cc1ccc(-c2ccc(OCC(=O)Nc3cccnc3)cc2)cc1,i,-13%,0%,-14%,-34%,7.3µM*
O=c1[nH]nc(Sc2ccccc2)c(=S)[nH]1,i,·,2%,4%,·,·
NC(=O)CC(NC(=O)Cc1ccc(Br)cc1)c1ccc(NC2CCCC2)c([N+](=O)[O-])c1 (stereo unspecified),?,-11%,14%,4%,8.9µM*,?
CCc1ccccc1Nc1nc2ccccc2[nH]1,i,-1%,-29%,-6%,·,15µM*
CC(=O)Nc1ccc(NC(=O)c2ccc(OCc3c(C)noc3C)cc2)cc1,i,1%,-7%,-16%,4%,-6%
CCN(C[C@H]1N[C@@](C)(C(=O)OC)[C@H]2C(=O)N(Cc3ccccc3)C(=O)[C@@H]12)C(=O)C1CCCCC1,i,3%,-2%,4%,-7%,?
CC(C)(C)c1ccc(C(=O)N2CCC2(C)C(=O)Nc2cccc3ncccc23)cc1 (stereo unspecified),?,·,0%,-7%,-12%,·
C=CCOC(=O)C1=C(C)NC(=S)C(C#N)(CC=C)C1c1ccccc1Cl (stereo unspecified),i,-5%,11µM*,-38%,·,9%
COc1ccc(NC(=O)c2oc3ccccc3c2NC(=O)c2ccco2)cc1,?,-7%,18%,-6%,-19%,1.6µM*
COCCCNC(=S)N1CCN(c2nc(-c3ccc(Cl)cc3)cs2)CC1,i,·,-20%,-34%,·,·
O=C(Nc1ccc(N2CCOCC2)cc1)c1cnccn1,i,-7%,-4%,-8%,2.5µM*,?
